Assay results reported in PubChem BioAssay (Tox21).
Where “and” joins values, the source holds several entries; their conditions need not be identical. Identical values can stand only once. Records with an inconclusive call do not appear. Entries that show only a call come without a potency. Calls of active or inactive are those of the source. The call rests on the fitted dose curve; in most records, active means well fitted cell-killing curve with a large enough effect in the repeat runs; inconclusive means weak or mixed curves, or effect the other way; inactive means flat fitted curve, though single readings scatter.

experiment: cAMP Responsive Elements (CRE) small molecule antagonists, cell-based qHTS assay: qHTS cell viability counter screen (AID 2060913); details: CRE-bla HEK293T viability, CellTiter-Glo luminescence, 5 h; series mostly up to 92.4 µM; further: nearly all actives have a fitted effect of over 40% in size; further: potency means the concentration at half of the fitted maximal effect
Method in brief: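 HEK293T CRE-bla, 2,000 cells/well, 18 h preincubation; cpd in DMSO + NKH477 0.25 uM final, 3 h 37 C/5% CO2; LiveBLAzer 2 h RT, then CellTiter-Glo 30 min RT, luminescence.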

Row | SMILES | Potency
1 | Cc1ccccc1OP(=O)(Oc1ccccc1C)Oc1ccccc1C | inactive
2 | N#CCCC#N | inactive
3 | O=C(OC1CCCCC1)c1ccccc1C(=O)OC1CCCCC1 | inactive
4 | O=[N+]([O-])c1cc(Cl)ccc1Cl | inactive
5 | Clc1ccc(CCC(Cn2ccnc2)Sc2c(Cl)cccc2Cl)cc1 (stereo not drawn) | inactive
6 | O=C(Cl)c1ccccc1F | inactive
7 | CCCCc1c(C)nc(NCC)[nH]c1=O | inactive
8 | CNC(=O)O/N=C/C(C)(C)SC | inactive
9 | O=C1C2(Cl)C3(Cl)C4(Cl)C(Cl)(Cl)C5(Cl)C3(Cl)C1(Cl)C5(Cl)C24Cl (stereo not drawn) | 60.1 µM (active)
10 | CC(C)(C)C(=O)CCl | inactive
11 | CCC[N+]1(C)CCCC1 | inactive
12 | COc1ccc(C=O)cc1O | inactive
13 | C[C@@H]1CN(C2CCC(C#N)(c3ccc(F)cc3)CC2)CC[C@]1(C(=O)O)c1ccccc1 (stereo partly drawn) | inactive
14 | CCOC(=O)CC(=O)CCl | inactive
15 | Cc1ccc(N)cc1Cl | inactive
16 | CCC1CCC(=O)O1 (stereo not drawn) | inactive
17 | O=[N+]([O-])c1cc(C(F)(F)F)cc([N+](=O)[O-])c1Cl | inactive
18 | CCOC(=O)c1cncn1C(C)c1ccccc1 (stereo not drawn) | inactive
19 | CCCSP(=S)(OCC)Oc1ccc(SC)cc1 (stereo not drawn) | inactive
20 | CCC/C(=N\OCC)C1=C(O)CC(CC(C)SCC)CC1=O (stereo not drawn) | inactive

Row | SMILES | Potency
21 | ClC=C(Cl)Cl | inactive
22 | COP(=S)(OC)Oc1ccc([N+](=O)[O-])cc1 | inactive
23 | CCOC(=O)c1ncn2c1CN(C)C(=O)c1c(I)cccc1-2 | inactive
24 | Cc1ccc(OP(=O)(Oc2ccccc2)Oc2ccccc2)cc1 | inactive
25 | Clc1ccccc1Cl | inactive
26 | CC(C)(C)C(O)C(Oc1ccc(-c2ccccc2)cc1)n1cncn1 (stereo not drawn) | inactive
27 | NC(=O)C(Cl)Cl | inactive
28 | ClC(Cl)=C(c1ccc(Cl)cc1)c1ccccc1Cl | inactive
29 | CC1(C)CC(=O)CC(C)(C)N1[O] | inactive
30 | COc1ccc2c(c1OC)CN1CCc3cc4c(cc3C1C2)OCO4 (stereo not drawn) | inactive
31 | Nc1ccc(-c2ccccc2)cc1 | inactive
32 | CCOP(=O)(OCC)SCCSCC | inactive
33 | CN(C)N | inactive
34 | N#C/C(N)=C(/N)C#N | inactive
35 | CCC[CH2][Sn]([Cl])([CH2]CCC)[CH2]CCC | 3.86 µM (active) and 7.7 µM (active)
36 | CCC(C)c1cc([N+](=O)[O-])cc([N+](=O)[O-])c1OC(=O)C=C(C)C (stereo not drawn) | inactive
37 | OCC(Br)CBr (stereo not drawn) | inactive
38 | CCOC(=O)c1ccccc1N | inactive
39 | CC(Cc1ccc(C(C)(C)C)cc1)CN1C[C@@H](C)O[C@@H](C)C1 (stereo partly drawn) | inactive
40 | CC1=NNC(=O)N(/N=C/c2cccnc2)C1 | inactive

experiment: cAMP Responsive Elements (CRE) small molecule agonists, cell-based qHTS assay: qHTS cell viability counter screen (AID 2060914); details: CRE-bla HEK293T viability, CellTiter-Glo luminescence, 5 h; series mostly up to 92.4 µM;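 further: viability read after 3 h of compound exposure; nearly all actives have a fitted effect of over 50% in size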
Method in brief: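 CRE-bla HEK 293T cells, plated 18 h at 37 °C, were exposed to compounds for 3 h at 37 °C/5% CO2. Viability was then measured in the same wells by CellTiter-Glo luminescence after 30 min at room temperature.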

Row | SMILES | Potency
41 | Cc1ccccc1OP(=O)(Oc1ccccc1C)Oc1ccccc1C | inactive
42 | N#CCCC#N | inactive
43 | O=C(Cl)c1ccccc1F | inactive
44 | CCOC(=O)CC(=O)CCl | inactive
45 | Cc1ccc(N)cc1Cl | inactive
46 | CCC/C(=N\OCC)C1=C(O)CC(CC(C)SCC)CC1=O (stereo not drawn) | inactive
47 | COP(=S)(OC)Oc1ccc([N+](=O)[O-])cc1 | inactive
48 | Clc1ccccc1Cl | inactive
49 | Nc1ccc(-c2ccccc2)cc1 | inactive
50 | CN(C)N | inactive
51 | N#C/C(N)=C(/N)C#N | inactive
52 | CCC(C)c1cc([N+](=O)[O-])cc([N+](=O)[O-])c1OC(=O)C=C(C)C (stereo not drawn) | inactive
53 | CCOC(=O)c1ccccc1N | inactive
